Results on 29 molecules are retold here after PubChem BioAssay.

The structures appear in SMILES notation.

This assay relates to Noggin (protein binding on small-molecule microarray). The assay is described as follows: Noggin binders on small-molecule microarray, primary screen, biochemical, 635/667 nm fluorescence (AID 1095).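 Note: score merges 667 nm feature fluorescence with signal to noise over triplicate slides.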 The note with it: 635 nm fluorescence, higher = more signal.
`CO[C@H]1COC(=O)CC=C[C@H](C)[C@@H](OC)COC(=O)[C@@H](C)NC(=O)CC=C[C@@H]1C` yielded a composite z-score of 1.54.
For `CCOC(=O)[C@H](Cc1ccccc1)NC(=O)OC1CC(CCC2CC(CC)=NO2)OC2(CCCC(COC(=O)NCCC(C)C)O2)C1` (some centres undefined) the value was 0.322.
The same measure for `CC(C)CON=C1C[C@@H](O)[C@@H](O)[C@@H]2[C@@H]3C(=O)N(c4ccc(F)cc4F)C(=O)[C@@H]3CC[C@H]12`: 0.409; for `CC(C)(C)N1C(=O)[C@H]2[C@H]3[C@H](O)[C@H](O)CC(=NO[C@@H]4O[C@H](CO)[C@@H](O)[C@H](O)[C@H]4O)[C@H]3CC[C@H]2C1=O`: 0.593.
As to `COC(=O)C=CCCc1coc(C=CCNC(=O)OC)n1`, the composite z-score was determined as 1.37.
For `Cc1ccc(S(=O)(=O)OC[C@H]2CN3[C@H](c4ccc(Br)cc4)[C@@H](C)CC[C@H]3C(=O)O2)cc1`, the composite z-score came to 1.24.
Molecule `CO[C@@H]1COC(=O)[C@@H](C)NC(=O)CC=C[C@@H](C)[C@H](NS(=O)(=O)c2ccc(C)cc2)COC(=O)[C@H](C)NC(=O)CC=C[C@H]1C` had a composite z-score of 0.879.
For `COC(=O)[C@H](C)NC(=O)CCC1CC(OC(=O)NCc2ccc3c(c2)OCO3)CC2(CCCC(COC(=O)NCC3CCCCC3)O2)O1` (some centres undefined) the value was 1.1; for `C#CCCCON=C1C[C@@H](O)[C@@H](O)[C@@H]2[C@@H]3C(=O)N(C(C)(C)C)C(=O)[C@@H]3CC[C@H]12`, -0.532; for `CCOC(=O)NN=C1C[C@@H](O)[C@@H](O)[C@@H]2[C@@H]3C(=O)N(C(C)(C)C)C(=O)[C@@H]3CC[C@H]12`, 0.708.
With `C[C@H]1COC(=O)[C@@H]2CCCN2C(=O)[C@@H](C)COC(=O)[C@H](Cc2ccccc2)NC1=O`, the composite z-score came to 0.396.
For `CCOC(=O)NN=C1C[C@@H](O)[C@@H](O)[C@@H]2[C@@H]3C(=O)N(c4cccc(Oc5ccccc5)c4)C(=O)[C@@H]3CC[C@H]12` the value was 0.311; for `CCOC(=O)C1=NO[C@@]2(C=C(Br)C3(OCCCO3)[C@H]3O[C@H]32)C1`, 1.42; for `CO[C@@H]1COC(=O)[C@H](CCSC)NC(=O)CC=C[C@@H](C)COC(=O)CCC[C@H]1C`, 1.82.
For `CCOC(=O)[C@H](Cc1ccccc1)NC(=O)CCC1CC(OC(=O)NCc2cccc3ccccc23)CC2(CCCC(COC(=O)NCCC(C)C)O2)O1` (some centres undefined) the value was 0.0111; for `CC[C@@H](c1ccccc1)n1c(=O)n2n(c1=O)[C@H]1[C@H](O)[C@@H]3O[C@@H]3C(=O)[C@H]1CC2`, 0.417.
In the case of `CCc1cc2c(nc1CC)CCN(CCC(C)=NO[C@H](C)c1cn([C@H](CO)Cc3ccccc3)nn1)C2`, the composite z-score worked out at 0.336.
In the case of `CCOC(=O)[C@H](CC(C)C)NC(=O)CCC1CC(OC(=O)NCc2ccc3c(c2)OCO3)CC2(CCCC(COC(=O)NCC(c3ccccc3)c3ccccc3)O2)O1` (some centres undefined), the composite z-score amounted to 0.617.
The same measure for `CCOC(=O)CCN1C(=O)[C@H]2[C@H]3[C@H](O)[C@H](O)CC(=NOCC(C)C)[C@H]3CC[C@H]2C1=O`: 0.109; for `O=C1[C@H]2[C@H]3[C@H](O)[C@H](O)CC(=NOCc4ccccc4)[C@@H]3CC[C@H]2C(=O)N1C[C@@H]1CCCO1`: 0.228.
In turn, `CCOC(=O)[C@H](CC(C)C)NC(=O)CCC1CC(OC(=O)NCc2cccc3ccccc23)CC2(CCCC(COC(=O)NCC3CCCCC3)O2)O1` (some centres undefined) showed a composite z-score of 0.895.
`CC(C)=CCCC(C)=CCON=C1C[C@@H](O)[C@@H](O)[C@@H]2[C@@H]3C(=O)N(c4cccc(Oc5ccccc5)c4)C(=O)[C@@H]3CC[C@@H]12` displayed a composite z-score of -0.283.
Molecule `O=C1[C@H]2[C@H]3[C@H](O)[C@H](O)CC(=NOC[C@@H](O)COCc4ccco4)[C@H]3CC[C@H]2C(=O)N1c1ccc(F)cc1F` showed a composite z-score of -0.349.
Molecule `COc1ccc(O[C@@H]2[C@H](O)CO[C@H]2C=Cc2ccccc2)cc1` registered a composite z-score of 0.146.
`COC(=O)[C@@H]1CC[C@H](C)[C@@H](c2ccc(C)cc2)N1C(=O)c1ccc(C=NO[C@@H]2O[C@H](COC(C)=O)[C@@H](OC(C)=O)[C@H](OC(C)=O)[C@H]2OC(C)=O)cc1` showed a composite z-score of 0.199.
The same measure for `CO[C@H]1COC(=O)[C@H](C)NC(=O)[C@@H](C)COC(=O)[C@H]2CCCN2C(=O)CC=C[C@H]1C`: 0.542; for `CC(C)=CCCC(C)=CCON=C1C[C@@H](O)[C@@H](O)[C@@H]2[C@@H]3C(=O)N(c4ccc(F)cc4F)C(=O)[C@@H]3CC[C@H]12`: 0.819; for `COc1cc(O)c(C(=O)C=Cc2ccc3c(c2)OCO3)c(OC)c1`: 0.257.
The molecule `COc1ccc(O[C@H]2C=C[C@@H](c3ccccc3)O[C@@H]2CON=C2[C@H]3CCn4c(=O)n(-c5ccccc5)c(=O)n4[C@H]3[C@H](O)[C@@H]3O[C@H]23)cc1` yielded a composite z-score of 0.437.
